Screens (PubChem)
In the library only some 13% were active in any assay of this set; here they are far more common.
HCV inhibitor – inhibitors of hepatitis C virus infection; Huh7.5.1 HCVcc-Cre infection, luciferase reporter, 44 h; Potency, µM (doses to about 41.8 µM), without a hit: at the highest dose activity change, negative = inhibition, hits mostly inhibitors; hit rate 3.4% among 340,000; note: potency is the fitted concentration of half-maximal effect; % is set by controls: 0 for no effect and ±100 for the full control effect
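Infectious HCV cell culture screen: compound-treated cells (1,000/well, pre-plated 4 h) are infected with HCVcc-Cre at roughly 0.5 moi and grown 44 h. Infection is quantified by luciferase signal after 15 min substrate incubation at room temperature.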
Pf growth 48h – inhibits P. falciparum growth in the first generation, 48 h | P. falciparum luciferase growth in erythrocytes, 48 h | Potency, µM (titrated, usually from 28.7 µM), inactives show top-dose activity change, negative = inhibition, usual class: inhibitors | hit rate 5.9% among 310,000 | AID 504832; note: potency is the fitted concentration of half-maximal effect; % is set by controls: 0 for no effect and ±100 for the full control effect
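Luciferase-expressing P. falciparum in infected erythrocytes (2% hematocrit, 0.1% parasitemia final) in RPMI 1640/0.5% Albumax were exposed to compound for 48 hours at 37 C, 5% CO2; growth read as luminescence.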
Pf growth 96h – inhibits malaria parasite growth, 96 h; P. falciparum luciferase reporter growth, 96 h; Potency, µM (highest dose often 28.7 µM), for the others: at the highest dose activity change, negative = inhibition, usual class: inhibitors; hit rate 6.9% among 320,000; AID 504834; note: potency is the fitted concentration of half-maximal effect; % is set by controls: 0 for no effect and ±100 for the full control effect
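Readout is luminescence from an integrated firefly luciferase in P. falciparum. Red cells, 2% hematocrit and 0.05% parasitemia final, were cultured with compound through two parasite generations (96 hours) at 37 C, 5% CO2.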
HCMV inh – human cytomegalovirus inhibition | AID 1259415 | activity change, negative = inhibition, % at 57.5 µM | hit rate 4.5% among 410,000 | HFF cells, HCMV-luciferase reporter, 72 h; stronger effect = lower value; in the data active = activity change below about -60%; inconclusive = no clear call, values can overlap the other calls; inactive = above about -39%; note: % is set by controls: 0 for no effect and ±100 for the full control effect
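Compounds were evaluated in HFFs infected with an HCMV luciferase reporter virus (MOI 1 PFU/cell). Luciferase in lysates collected 72 h post infection served as the replication measure.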
HCV inh confirm – HCV inhibition, cherry-pick confirmation; hit rate 78% among 640; shares compounds with HCV inhibitor; HCVcc-Cre infectious virus cell assay, luciferase, inhibition; AID 720575; Potency, µM (highest dose often 41.8 µM), without a hit: top-dose activity, negative = inhibition, actives largely listed as inhibitors; note: potency is the fitted concentration of half-maximal effect; nearly all actives have a fitted effect of over 80% in size
HCV host tox – host cell cytotoxicity counter-screen for HCV inhibitors; shares compounds with HCV inhibitor; Potency, µM (highest dose often 41.8 µM), inactives show at the highest dose activity change, negative = cytotoxicity, most hits filed as inhibitors; AID 720576; hit rate 22% among 640; HCV host cell line cytotoxicity counterscreen;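 note: potency is the fitted concentration of half-maximal effect; 44 h compound exposure; % is set by controls: 0 for no effect and ±100 for the full control effect; nearly all actives have a fitted effect of over 55% in size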
Active calls of the source: *; i = inactive; ? = inconclusive; . = not tested or not shown. Unless noted, calls come from the whole dose curve; as a rule, active = well fitted curve in the direction sought with a large enough effect; inconclusive = small, poorly fitted or top-dose-only effect, or another doubt; inactive = no such curve, though single readings can be large; an effect the other way counts as inactive or inconclusive.

SMILES | HCV inhibitor | Pf growth 48h | Pf growth 96h | HCMV inh | HCV inh confirm | HCV host tox
CCn1c(=O)c2cc(C(=O)Nc3ccccc3OC)sc2c2ccccc21 | ? | ? | ? | 0 | 14µM* | -15%
Cc1cc(/C=C(\C#N)C(=O)Nc2ccccc2)c(C)n1-c1ccc2c(c1)OCO2 | ? | 12µM* | ? | -26 | 18µM* | -13%
Cc1c(C(=O)N2CCCC2)oc2c1-c1nn(CC(=O)NCc3cccc(Br)c3)cc1CC2 | . | . | . | -27 | . | .
Cc1ccc(-n2nc(C)c3c(C(=O)NCc4ccc(F)cc4)cc(C)nc32)cc1 | . | . | . | 4 | . | .
COc1ccc(NS(=O)(=O)c2ccc3nc(COc4ccc5ccccc5c4)[nH]c3c2)cc1 | 7.9µM* | 6% | ? | ? | 20µM* | -91%
CCc1ccc(C(CNC(=O)c2ccc3c(=O)n(-c4ccccc4F)c(=S)[nH]c3c2)N(C)C)cc1 (configuration not stated) | 5µM* | 13µM* | ? | ? | 1.4µM* | 31µM*
Cc1ccc(/C=N/NC(=O)Cc2c(F)cccc2Cl)s1 | -20% | -15% | 294% | -28 | . | .
Cc1c(OCC(F)(F)F)ccnc1CS(=O)c1nc2ccccc2[nH]1 (configuration not stated) | ? | 10% | -18% | 22 | . | .
O=C(CCCO)N/N=C/c1ccccc1[N+](=O)[O-] | 16% | 28% | 22% | ? | . | .
COC(=O)c1cc(C(=O)c2ccc(Cl)cc2)n2c(=O)/c(=C\N(C)C)sc12 | 2.8µM* | -27% | -10% | -17 | 7.9µM* | -45%
O=c1c(-c2nnc(SCc3ccc(Cl)cc3)o2)cccn1Cc1ccccc1 | 3.5µM* | ? | 13µM* | ? | 13µM* | ?
Cc1cnc[nH]1 | -61% | 33% | 5% | -22 | 9% | -7%
CCOC(=O)N1CCN(C(=O)CSCC(=O)Nc2nc(-c3ccc4c(c3)OCO4)cs2)CC1 | ? | ? | -18% | . | 16µM* | -24%
Cc1nc(N2CCN(C)CC2)c2cc(-c3ccccc3)sc2n1 | -3% | ? | ? | -17 | . | .
COC(=O)c1cn(C(=O)OC)c2ccccc12 | 5.6µM* | 44% | . | 8 | ? | 10%
CC1(C)SC(=S)N(/N=C/c2cccnc2)C1N(O)C(=O)NC1CCCCC1 (configuration not stated) | 7.9µM* | ? | ? | 1 | 11µM* | -14%
COc1ccc(Nc2ccc3c(c2)=NC2(CCCCC2)[N+]=3[O-])cc1 | 5µM* | 12µM* | ? | -98* | 18µM* | 16µM*
CCN(Cc1ccccc1)c1ccc(/C=N/NC(=O)c2cccc(S(=O)(=O)N3CCOCC3)c2)cc1 | ? | ? | ? | ? | 5.6µM* | -34%
CC1=C(C(=O)N2CCCCCC2)CC(CC(=O)NC2CCCCC2)C(=O)N1CCC1=CCCCC1 (configuration not stated) | . | . | . | 2 | . | .
O=C(C(=O)N1CCOCC1)c1cn(Cc2ccccc2Cl)c2ccccc12 | 4% | -20% | -9% | -38 | . | .
COC(=O)c1ccc(NC(=O)CSc2cn(CC(=O)N3CCCCCC3)c3ccccc23)cc1 | . | . | . | 29 | . | .
Cc1c(C(=O)NCC2COc3ccccc3O2)oc2ccc(S(=O)(=O)N3CCOCC3)cc12 (configuration not stated) | 5.6µM* | ? | 22% | -21 | 18µM* | -1%
Cc1ccc(Cl)cc1Nc1sc(C(=O)c2ccc(F)cc2)c(N)c1S(C)(=O)=O | . | . | . | -6 | . | .
COc1ccc(OC)c(NC(=O)c2ccc3c(c2)c(C)c(C)n3Cc2ccc(F)cc2)c1 | . | . | . | 0 | . | .
CC1(c2ccc(OCC#N)cc2)C=C(c2ccc(OCC#N)cc2)n2nc(C(F)(F)F)nc2N1 (configuration not stated) | 8.9µM* | 9.3µM* | 7.4µM* | -69* | 22µM* | 35%
SMILES | HCV inhibitor | Pf growth 48h | Pf growth 96h | HCMV inh | HCV inh confirm | HCV host tox
CCOC(=O)C1=C(CN2CCC(C(=O)OCC)CC2)NC(=O)NC1c1ccc(Cl)cc1 (configuration not stated) | . | . | . | 4 | . | .
COc1cccc(N2C(=O)C(CC(=O)Nc3ccccc3)N(CCc3sccc3C)C2=O)c1 (configuration not stated) | . | . | . | -4 | . | .
CN1CCC(=C2c3ccccc3CCc3sccc32)CC1 | ? | 15µM* | -29% | . | 3.1µM* | -23%
Cc1ccc(S(=O)(=O)NCc2ccncc2)c(C)c1C | 0.79µM* | -17% | 12µM* | -83* | 0.79µM* | -95%
Cc1cccc(N2CCN(S(=O)(=O)c3ccc(S(=O)(=O)N4CCCC4)cc3)CC2)c1C | 12% | . | -9% | 37 | . | .
N#Cc1ccccc1CSc1ccc(-c2nc3ccccc3[nH]2)cn1 | 8.9µM* | ? | ? | -23 | ? | 14µM*
COc1ccc(Nc2nccc(-c3ccc([N+](=O)[O-])cc3)n2)cc1 | ? | 0% | -26% | ? | . | .
CC(C)Oc1cccc(C(=O)C2CCCN(Cc3ccc4nonc4c3)C2)c1 (configuration not stated) | ? | -30% | -18% | -20 | . | .
CCCCCCCCCCn1c2c(c(=N)c3c1CCC3)CCC2 | 3.5µM* | 0.26µM* | 0.12µM* | -98* | 1.8µM* | 2.2µM*
O=C(COc1ccccc1[N+](=O)[O-])N1CCC(c2nc3ccccc3o2)CC1 | . | . | . | -35 | . | .
O=S(=O)(Nc1ccccc1)c1ccc(-c2cnc(C3CC3)o2)cc1 | ? | 21% | ? | -21 | . | .
CCOc1ccccc1N(C)C(=O)Cn1nc(Cc2ccncc2)c2ccccc2c1=O | . | . | . | -31 | . | .
COc1ccc(-c2cn3nc(N4CCCC(C(=O)Nc5cc(C)cc(C)c5)C4)sc3n2)cc1 (configuration not stated) | . | . | . | 0 | . | .
CCC[n+]1c(C)sc2c3c(ccc21)CCCC3 | 7.1µM* | ? | 4% | . | 25µM* | 30%
Cc1cccc(CCNC(=O)c2ccc3c(c2)nc2n3CCCCC2)c1 | . | . | . | 14 | . | .
Cc1ccc(-n2nnnc2SCCNS(=O)(=O)c2ccccc2)cc1C | ? | ? | 12% | -19 | 14µM* | -17%
Cc1cc(Cl)ccc1OCC(=O)Nc1ccccc1CO | 3.2µM* | 13µM* | 26% | -20 | 7.9µM* | -11%
COc1ccc(CC2(CO)CCN(Cc3cnn(-c4ccccc4)c3)CC2)cc1 | ? | -8% | -4% | -33 | . | .
CCn1c(SCC(=O)c2ccccc2)nc2c(c1=O)SC(C)C2 (configuration not stated) | ? | ? | 30% | -21 | ? | 22%
Cc1ccc(Nc2ncccc2C(=O)O)cc1C | 15% | 39% | 87% | 94 | . | .
CC(C)n1c(=O)c2oc3ccccc3c2n(Cc2ccccc2F)c1=O | . | . | . | -38 | . | .
